Source: PubChem BioAssay AID1835 (Johns Hopkins Ion Channel Center, 2009)
The campaign covered roughly 2,400 compounds. About 750 (31%) were called active.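 How the source made its calls: active means median signal gain over dofetilide-blocked control wells reaching their mean plus 3 SD, so readout 1 at least 0; inactive means the rest.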 Some of the results follow.

The compounds below were run against Voltage-gated inwardly rectifying potassium channel KCNH2 (Homo sapiens) (UniProt Q12809) (assay: modulators restoring hERG flux under dofetilide – cell-based, thallium flux, duplicate retest, dofetilide IC70, confirmation (AID 1835)). Conditions: hERG cell line, FluxOR thallium flux, dofetilide-blocked; at 10 µM; active compounds read high.
Sequence of Voltage-gated inwardly rectifying potassium channel KCNH2 (Homo sapiens) (Q12809 whole entry, looked up): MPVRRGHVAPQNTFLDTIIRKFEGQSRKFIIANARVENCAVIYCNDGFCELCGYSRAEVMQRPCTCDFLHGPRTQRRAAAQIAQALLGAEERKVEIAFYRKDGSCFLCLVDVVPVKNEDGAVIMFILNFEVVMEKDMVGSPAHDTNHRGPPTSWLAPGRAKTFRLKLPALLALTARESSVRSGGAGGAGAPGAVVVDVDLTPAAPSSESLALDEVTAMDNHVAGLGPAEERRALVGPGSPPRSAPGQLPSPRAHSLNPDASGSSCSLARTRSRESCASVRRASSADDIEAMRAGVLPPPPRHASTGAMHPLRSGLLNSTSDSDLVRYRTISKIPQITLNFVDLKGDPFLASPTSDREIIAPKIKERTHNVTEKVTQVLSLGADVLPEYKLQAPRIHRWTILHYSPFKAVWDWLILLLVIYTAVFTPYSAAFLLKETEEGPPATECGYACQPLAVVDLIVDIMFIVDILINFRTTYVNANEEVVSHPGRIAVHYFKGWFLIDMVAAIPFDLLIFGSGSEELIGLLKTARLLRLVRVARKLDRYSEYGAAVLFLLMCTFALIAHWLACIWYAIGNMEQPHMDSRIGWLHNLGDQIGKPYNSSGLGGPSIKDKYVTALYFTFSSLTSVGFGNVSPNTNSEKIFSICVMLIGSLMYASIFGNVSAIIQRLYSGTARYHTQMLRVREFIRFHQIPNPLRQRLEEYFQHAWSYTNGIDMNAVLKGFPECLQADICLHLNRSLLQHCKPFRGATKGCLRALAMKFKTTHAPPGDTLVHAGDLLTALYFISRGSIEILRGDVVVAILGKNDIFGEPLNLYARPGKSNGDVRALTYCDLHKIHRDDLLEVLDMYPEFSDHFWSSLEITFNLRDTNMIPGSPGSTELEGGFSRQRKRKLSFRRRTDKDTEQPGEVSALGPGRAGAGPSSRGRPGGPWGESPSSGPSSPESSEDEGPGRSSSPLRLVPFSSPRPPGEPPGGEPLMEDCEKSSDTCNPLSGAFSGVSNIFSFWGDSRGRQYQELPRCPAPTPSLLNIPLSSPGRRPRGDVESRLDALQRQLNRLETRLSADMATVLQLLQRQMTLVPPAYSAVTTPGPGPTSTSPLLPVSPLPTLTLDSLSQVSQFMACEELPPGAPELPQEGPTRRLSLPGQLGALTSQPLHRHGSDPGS

SMILES | activity increase over dofetilide control, less the hit threshold
O=C(Nc1ccccc1C(=O)O)c1cccc(NC(=O)c2ccco2)c1 | -3% (inactive)
CCc1ccc(NC(=O)C(=O)NNC(=O)c2cccc(OC)c2)cc1 | 70% (active)
O=C(N/N=C/c1ccccn1)c1sc2ccccc2c1Cl | -27% (inactive)
COc1cc(C2c3c(n[nH]c3C)C(=O)N2c2ccc(C)cc2)ccc1O (stereo unspecified) | -15% (inactive)
N#Cc1c(-c2ccc(Cl)cc2)cc(-c2cccs2)nc1SCC(=O)O | -22% (inactive)
CC(NC(=O)NC1CCCCC1)c1ccc2c(c1)OCO2 (stereo unspecified) | 1% (active)
O=c1c2ccccc2[nH]c(=S)n1CCC1=CCCCC1 | 11% (active)
O=C(Nc1ccc(-c2csc(Nc3cccc(C(F)(F)F)c3)n2)cc1)c1ccccc1 | -25% (inactive)
COCCNC(=O)CN(C(=O)c1ccc(N2CCCC2)nc1)c1ccccc1 | -15% (inactive)
CCOc1ccc2[nH]cc(S(=O)(=O)c3ccc(F)cc3)c(=O)c2c1 | -19% (inactive)
CC(=O)c1c(C)c2c(n1CCN(C)C)CCCC2 | 2% (active)
Cc1cccc(NC(=O)CN2C(=O)S/C(=C\c3ccc(-c4cccc(C(=O)O)c4C)o3)C2=O)c1 | 71% (active)
CC(C)(C)SCCNC(=O)CN1C(=O)c2ccccc2S1(=O)=O | -4% (inactive)
CC(=O)NCCC(=O)N(C)CC1CCN(CCc2cccc(C(F)(F)F)c2)CC1 | -6% (inactive)
O=C(NN1C(=O)C2C(c3ccccc3)C=CC(c3ccccc3)C2C1=O)c1cccc(Br)c1 (stereo unspecified) | -54% (inactive)
O=C(O)c1ccc(CNC(=O)C23CC4CC(CC(C4)C2)C3)cc1 | -3% (inactive)
CCOC(=O)c1c(NS(=O)(=O)Cc2ccccc2)sc2c1CCCC2 | 69% (active)
Nn1c(SCC(=O)Nc2ccc(F)cc2)nnc1C1CCCCC1 | -24% (inactive)
CCCCn1nc(NC(=O)COC)c2cc3ccc(C)cc3nc21 | -22% (inactive)
CC(C)c1ccc(OCC(=O)NN2C(=O)c3ccccc3C2=O)c(Br)c1 | -17% (inactive)
O=C(NCC1CCS(=O)(=O)C1)Oc1ccccc1 (stereo unspecified) | -15% (inactive)
CCOc1ccc(N)c(SSc2cc(OCC)ccc2N)c1 | -43% (inactive)
Cc1ccc(C)c(NC(=S)NNC(=O)c2csc3c2CCC(C)C3)c1 (stereo unspecified) | 9% (active)
Cc1cc(=O)[nH]c(SCC(=O)Nc2ccccc2C#N)c1C#N | -4% (inactive)
O=C(CN1CCN(Cc2ccccc2)CC1)NCc1ccccc1Cl | -1% (inactive)
Cc1cc(-c2cccc(Br)c2)c(C#N)c(N)n1 | -15% (inactive)

SMILES | activity increase over dofetilide control, less the hit threshold
COCCNC(=O)C(c1ccc(C)o1)N(Cc1ccc(OC)cc1)C(=O)Cn1nnc2ccccc21 (stereo unspecified) | 4% (active)
Cc1ccc2c(c1)N(CCC(=O)NCc1cccnc1)C(=O)CO2 | -17% (inactive)
CCc1cc(=O)[nH]c(SCc2ccc(C)cc2)n1 | -11% (inactive)
Cc1ccc(CN2CCN(CC(=O)NC(C)c3ccc4c(c3)OCCO4)C2=O)cc1 (stereo unspecified) | -9% (inactive)
COc1ccc(-c2csc(NC(=S)NC(=O)c3ccco3)n2)cc1Br | -17% (inactive)
Oc1c(Cl)cc(Cl)cc1/C=N/c1ncn[nH]1 | 15% (active)
O=C(CNC(=O)c1ccccc1)NCc1ccc(Cl)cc1 | -8% (inactive)
O=C(COc1ccc(Cl)cc1Cl)Nc1cccnc1 | -2% (inactive)
Cc1ccccc1OC(=O)n1c(=S)oc2cc(Cl)ccc21 | -1% (inactive)
Cc1ccc(C(C)C)cc1OCCn1cncn1 | -24% (inactive)
Cc1ccccc1CC(=O)NC1CCN(Cc2ccccc2)CC1 | -1% (inactive)
C/C(=N\Nc1nc2ccccc2s1)c1ccc(Br)s1 | -11% (inactive)
O=C(CS(=O)(=O)Cc1ccccc1)Nc1ccc(Cl)cn1 | -11% (inactive)
CCN1C(=O)/C(=C\c2ccc(-c3cccc(C(=O)OC)c3)o2)SC1=Nc1ccc(C(=O)O)cc1 | -3% (inactive)
O=C(Nc1ccc(Cl)cc1Cl)c1n[nH]c(Cn2cncn2)n1 | -1% (inactive)
COc1ccc(C(=O)Nc2ccccc2C(=O)O)cc1Cl | 5% (active)
CCCCCCCCCCn1c2c(c(=N)c3c1CCC3)CCC2 | 49% (active)
O=C1C(c2ccccc2)C(c2ccccc2)NC(c2ccccc2)C1c1ccccc1 (stereo unspecified) | -17% (inactive)
CC(C)CNC(=S)NC(=O)c1ccc(Cl)cc1 | 19% (active)
O=C(NCCCN1CCOCC1)c1ccc(CS(=O)(=O)Cc2ccccc2Cl)o1 | -11% (inactive)
COc1cc(OC)c(C2=NOC(C(=O)Nc3ccc4c(c3)OCO4)C2)cc1Cl (stereo unspecified) | -21% (inactive)
Cc1onc(-c2ccccc2)c1C(=O)NC(=S)Nc1sc2c(c1C#N)CCCC2 | -3% (inactive)
Cc1nn(-c2cccc(C(F)(F)F)c2)c(Cl)c1/C=N/Nc1cccc(C(=O)O)c1 | -28% (inactive)
COc1ccc(/C=C/c2cc(=O)c3cc(Cl)ccc3o2)cc1 | 56% (active)
c1ccc(-c2csc(Nc3ccc4c(c3)OCCO4)n2)cc1 | -17% (inactive)
CCOC(=O)NC(=O)/C(C#N)=N\Nc1ccc(Cl)cc1 | -17% (inactive)

SMILES | activity increase over dofetilide control, less the hit threshold
O=c1[nH]c(N2CCN(c3ccccc3)CC2)nc2c1CCCC2 | 2% (active)
O=C(COc1ccc2ccccc2c1)NNC(=O)C(=O)Nc1ccccc1 | 55% (active)
COc1ccc(/C=C2/S/C(=N/N=C3\CC4CCC3(C)C4(C)C)NC2=O)cc1 (stereo unspecified) | 20% (active)
O=c1oc2ccccc2c(Cl)c1CN1CCCCC1 | 2% (active)
O=C(Nc1ccc(N2CCN(C(=O)c3ccc(Cl)cc3)CC2)cc1)c1ccc([N+](=O)[O-])o1 | -11% (inactive)
c1ccc(CCCNc2ncnc3nc[nH]c23)cc1 | 11% (active)
O=C(NCc1cccnc1)Nc1ccc2c(c1)OCO2 | -19% (inactive)
CCOC(=O)c1c(C)cccc1OCC(N)=O | -16% (inactive)
CSc1nc(C)c2c(n1)N(c1ccc(C(C)C)cc1)CC2 | -9% (inactive)
COc1ccc(CN(Cc2cccnc2)C(=S)NCCc2ccccc2)cc1OC | -11% (inactive)
CC(=O)n1nc(-c2ccncc2)nc1SCC(=O)Nc1cccc(Cl)c1 | -10% (inactive)
O=c1cc(O)c2sc(Nc3ccc(F)c(Cl)c3)nc2[nH]1 | -15% (inactive)
CC(Nc1ccc(F)cc1)=[N+](C)CCNS(=O)(=O)c1ccc(Cl)cc1 | -3% (inactive)
CC(C)OC(=O)c1c(NC(=O)c2ccco2)sc2c1CCCCC2 | -12% (inactive)
O=C(Nc1ccsc1C(=O)O)c1ccccc1Cl | -16% (inactive)
O=C(CN1C(=O)S/C(=C\c2cccs2)C1=O)Nc1ccc(O)c(C(=O)O)c1 | -3% (inactive)
O=C(O)CNC(=O)c1ccc(NC(=O)/C(=C/c2ccccc2)NC(=O)c2ccco2)cc1 | -13% (inactive)
CCOc1ccc(C(C)NC(=S)NC2CCCCC2)cc1 (stereo unspecified) | -9% (inactive)
O=c1c2ccc(Cl)cc2[nH]c(=S)n1CCC1=CCCCC1 | 42% (active)
CCCn1nnnc1SCC(=O)Nc1nnc(CC)s1 | -6% (inactive)
CC1Cc2cc(S(=O)(=O)NCc3ccccc3)ccc2N1C(=O)C1CCC1 (stereo unspecified) | -22% (inactive)
CCCCN1C(=O)/C(=C2/Sc3ccc(Cl)cc3N2CC)SC1=S | 42% (active)
COc1ccc(C(=O)CC(=O)C(=O)Nc2ccc(C)cc2Cl)cc1 | 35% (active)
Cc1cccc(NC(=S)NC(=O)c2ccco2)c1C | 52% (active)
CC12CCC(C(=O)OC3CCCCC3)(OC1=O)C2(C)C (stereo unspecified) | -17% (inactive)
CCC(C)(C(=O)NC1CCCC1)N(Cc1ccco1)C(=O)c1ccccn1 (stereo unspecified) | -13% (inactive)

SMILES | activity increase over dofetilide control, less the hit threshold
O=C(Nc1cccc(N=Cc2cc(Cl)cc(Br)c2O)c1)c1ccco1 | 6% (active)
CN(CC(=O)Nc1ccc(Cl)cc1)C(=O)c1cccc(S(=O)(=O)NCc2ccccc2)c1 | -18% (inactive)
CCOC(=O)c1sc2nc(C)[nH]c(=S)c2c1C | 21% (active)
COC(=O)c1ccc(C(=O)NC(=S)Nc2nc3c(s2)CC(C)CC3)cc1 (stereo unspecified) | -10% (inactive)
C/C(=N/NC(=O)c1sc(NS(=O)(=O)c2ccccc2)nc1C)c1sc(N)nc1C | -15% (inactive)
CCOC(=O)c1sc2ncnc(NCc3ccco3)c2c1C | 34% (active)
O=C(NC(=S)Nc1ccccc1)c1csnn1 | 88% (active)
O=C(N/N=C/c1ccc2cccc(OCc3ccccc3)c2n1)c1ccc(Br)cc1 | -9% (inactive)
CC(=O)c1ccc(N2CCN(C(=O)Cc3ccccc3)CC2)c(F)c1 | -15% (inactive)
O=C(O)C/C(=C\c1cc(Br)cs1)c1nc2ccccc2o1 | -6% (inactive)
Cc1nc2ccc(C(=O)O)cc2[nH]1 | -12% (inactive)
C/C(=N\Nc1nc2ccccc2nc1C)c1ccccc1O | 10% (active)
COc1cccc(C(=O)Nc2cccc(-c3ccc(N4CCOCC4)nn3)c2)c1 | -14% (inactive)
O=C(CSc1nc2ccc(NC(=O)c3ccccc3C(=O)O)cc2s1)Nc1c(Cl)cccc1Cl | 0% (inactive)
COc1ccc(N(CC(=O)N2CCN(Cc3ccccc3)CC2)S(C)(=O)=O)cc1 | -16% (inactive)
CCn1ccnc1CN1CCCC(CO)(Cc2cccc(OC)c2)C1 (stereo unspecified) | -11% (inactive)
Cc1ccc(C(=O)N/N=C(/CC(=O)c2cccs2)C(F)(F)F)cc1 | 3% (active)
CCc1cc2c(=O)n(CCC(C)C)c(=S)[nH]c2s1 | 71% (active)
CCOc1cc(/C=C2/C(=O)ON=C2C)ccc1O | -22% (inactive)
CCC(C)NC(=O)Cn1nc(C(F)(F)F)c2c1CCCC2 (stereo unspecified) | -7% (inactive)
O=C1c2ccccc2NC(c2ccc(Br)s2)N1O (stereo unspecified) | 41% (active)
COCC(=O)N(Cc1ccco1)c1nnc(C2CCOC2)s1 (stereo unspecified) | -19% (inactive)
Cc1ccsc1CN(C(=O)c1ccc([N+](=O)[O-])cc1)C1CCS(=O)(=O)C1 (stereo unspecified) | -5% (inactive)
